These results are taken from PubChem BioAssay AID1224897 (Sanford-Burnham Center for Chemical Genomics, 2016).

The structures appear in SMILES notation. The list shows a part of the results. The source made the active and inactive calls. No rule for the calls is given here.

Sequence of Hepatocyte nuclear factor 4-alpha (Homo sapiens) (P41235 whole entry, looked up): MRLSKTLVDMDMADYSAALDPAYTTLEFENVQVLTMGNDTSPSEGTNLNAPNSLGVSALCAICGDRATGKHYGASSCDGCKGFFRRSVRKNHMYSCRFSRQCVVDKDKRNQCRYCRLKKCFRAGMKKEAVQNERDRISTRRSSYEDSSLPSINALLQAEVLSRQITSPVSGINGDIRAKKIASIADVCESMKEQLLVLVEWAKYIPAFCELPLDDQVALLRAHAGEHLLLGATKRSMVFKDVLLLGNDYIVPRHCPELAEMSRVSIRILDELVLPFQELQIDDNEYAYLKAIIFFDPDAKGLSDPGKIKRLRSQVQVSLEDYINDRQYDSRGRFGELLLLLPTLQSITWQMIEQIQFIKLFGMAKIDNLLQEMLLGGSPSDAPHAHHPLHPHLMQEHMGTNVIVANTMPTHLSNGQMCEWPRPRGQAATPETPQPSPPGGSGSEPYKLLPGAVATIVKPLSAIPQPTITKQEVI

The experiment has as its target Hepatocyte nuclear factor 4-alpha (Homo sapiens) (UniProt P41235). Description: HNF4-alpha DNA association modulation retest – biochemical, fluorescence polarization, FITC-DNA, confirmation (AID 1224897). To be noted: HNF4A-FITC DNA binding, 1 h, at 12.5 µM, active compounds read high. A general note: Fluorescence polarisation rises when a labelled molecule tumbles more slowly, as on binding a larger partner.
Regarding `C/C(=N/Nc1nc(-c2ccccc2)c(CC(=O)O)s1)c1ccccc1`, the activity change was 57.6% (active).

`Fc1cccc(Cc2c(-c3cccc(Cl)c3)nc3ccc(Br)cn23)c1`: the activity change is 51% (active).

As for `C#CCOCCOCCOCCNc1nc(N2CCN(C(=O)C([C@@H](C)O)n3cc([C@@H](N)CCCCN)nn3)CC2)nc(N2CCN(C(=O)[C@H](CCCCN)n3cc(CN)nn3)CC2)n1` (some centres undefined), the activity change is 108% (active).

Turning to `CCC(C)N1C(=O)S/C(=C/c2ccc(Sc3nc4ccccc4[nH]3)o2)C1=O` (centres undefined), the activity change is 76.4% (active).

Consider `Cc1cccc(COc2ccccc2/C=N/Nc2ccc([N+](=O)[O-])cc2)c1`, for which the activity change was 56.9% (active).

Consider `O=C1/C(=C/c2coc3ccc(O)cc3c2=O)SC(=S)N1c1ccccc1`, for which the activity change was 57% (active).

As to `Cn1cccc1/C=C1\SC(=S)N(NC(=O)c2ccc(Cl)cc2)C1=O`, the activity change is 72.5% (active).

Regarding `Cn1c2ccccc2c2cc(/C=C(\NC(=O)c3ccccc3)C(=O)NCC(=O)O)ccc21`, the activity change was 45.6% (active).

Consider `COc1ccc(-c2nc3cc(C)ccn3c2NC2CCCCC2)cc1SC1CCCCC1`, for which the activity change is 37.6% (active).
